An excerpt weighted towards active compounds, which were near 1.3% of everything screened.
KCNH2 3.1 inh – inhibitors of human KCNH2 3.1 potassium channel isoform | AID 720553 | U2OS KCNH2 3.1, thallium flux FluxOr; stronger effect = lower value | 340,000 tested, 0.95% active | activity change, % (tested at about 1.8 µM);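 active = maximum activity change below -70%; inconclusive = maximum activity change from -70% to -50%; inactive = maximum activity change above -50%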;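 also: thallium influx rate constant from kinetic fluorescence after stimulation buffer; % is scaled to controls: 0 for no effect and ±100 for the full control effect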
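We transduce U2OS cells with the mutant 3.1 virus, culture them overnight, load FluxOr with Red40 quencher for 45 min, then add stimulation buffer and read kinetically for 2 min to derive a normalized rate constant.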
TRPML1 agonist – human mucolipin-1 channel agonism | 410,000 tested, 0.12% active | AID 624414 | TRPML1-expressing cells, Ca2+ dye fluorescence, FDSS | Q9GZU1 | activation, % (concentration not given with the values); in the data active = activation above about 50%; inconclusive = mostly about 30% to 49%; also: 0% is about no effect
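Tetracycline-induced TRPML1-DL cells are seeded and incubated overnight before loading with a no-wash Ca2+ dye and quencher. Agonist activity is taken from the 110 s fluorescence read following compound pin-transfer on an FDSS, before EC80 54-4 challenge.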
hERG WT inh – inhibitors of human wildtype KCNH2 potassium channel. Q12809. U2OS, BacMam KCNH2, thallium flux FluxOr; stronger effect = lower value. activity change, % at 1.84 µM. 340,000 tested, 0.37% active;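 active = maximum activity change below -70%; inconclusive = maximum activity change between -70% and -50%; inactive = maximum activity change above -50%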; also: % is scaled to controls: 0 for no effect and ±100 for the full control effect
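U2OS cells were transduced with wild-type KCNH2 virus (2.03 x 10^8 / mL) for 4 h at room temperature, then cultured overnight at 37 C. Thallium flux was read with FluxOr dye. Rate constants were normalized to DMSO controls.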
TRPV1 agonist – human TRPV1 agonism; TRPV1-expressing cells, Fluo-8 calcium influx, agonist mode; Q8NER1; 320,000 tested, 0.19% active; activation, % at 8.33 µM; in the data active = activation above about 80%; inconclusive = between about 30% and that limit; also: 0% is about no effect
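Cells expressing TRPV1 were dye-loaded with Fluo-8 and read kinetically: 10 s baseline, 3 min after compound (agonist portion), then 2 min after EC20 capsaicin (allosteric enhancer portion). Calcium-bound dye fluorescence at 480/520 nm.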
TRPV1 PAM – potentiators of human vanilloid receptor 1 (TRPV1); Q8NER1; TRPV1-expressing cells, Fluo-8 calcium influx, capsaicin EC20 potentiation; potentiation, % at 8.33 µM; 320,000 tested, 0.02% active; in the data active = potentiation above about 80%; inconclusive = between about 30% and that limit; also: 0% is about no effect
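Fluo-8 calcium influx in TRPV1-expressing cells, kinetic read (ex 480/em 520 nm). Compound added and read 3 min for agonist activity, followed by capsaicin at EC20 final and 2 min further read for enhancement.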
TRPML1 inh – blocks the human TRPML1 channel; Q9GZU1; TRPML1-inducible cells, Ca2+ dye fluorescence, FDSS; stronger effect = lower value; inhibition of EC80 agonist-evoked calcium signal; activity change, negative = inhibition, % (concentration not given with the values); 390,000 tested, 0.02% active; AID 624415; in the data active = activity change below about -50%; inconclusive = between about -30% and that limit;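 also: stimulus is agonist 54-4 at its EC80 concentration; % is scaled to controls: 0 for no effect and ±100 for the full control effect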
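TRPML1-DL cells, Tet-induced overnight (~16 h, 37 °C) at 1,500 cells/well, were loaded with Ca8 no-wash dye plus quencher for 45-90 min at room temperature. Compounds were pinned during FDSS kinetic reading; agonist 54-4 at EC80 (4 uM final) then added.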
Active calls of the source: *; u = inconclusive; x = no result given.

SMILES	KCNH2 3.1 inh	TRPML1 agonist	hERG WT inh	TRPV1 agonist	TRPV1 PAM	TRPML1 inh
CC1CCC(NC(=O)CCc2cn(Cc3ccc(F)cc3)c3ccccc23)CC1 (configuration not stated)	x	2	x	x	x	6
Cc1c(NC(=O)C(=O)/C=C(/O)c2ccccc2)c(=O)n(-c2ccccc2)n1C	-4	0	-22	5	-11	-9
Cc1ccc(NC(=O)NCC2CCN(Cc3cc(C)ccc3Cl)CC2)c(C)c1	-23	0	-151*	5	-1	96
Cc1cc(C)cc(NC(=O)CNC(c2ccccc2)c2ccccc2)c1	-7	4	-70*	25	-12	-13
CC(=O)Nc1ccc(NC(=O)c2oc3ccc4c(c3c2C)C(=O)CC(C)(C)O4)cc1	x	1	x	x	x	1
CC(C)(C)c1ccc(OCC(=O)Nc2ccncc2)c(Br)c1	-38	x	-1	97*	-3	x
O=C(COc1ccccc1C(=O)Nc1cccnc1)Nc1ccc(Br)cc1	x	-1	x	x	x	x
Cc1cccc(NS(=O)(=O)c2cccc(C(=O)NCC3(N4CCCCC4)CCCCC3)c2)c1	-48	1	12	-5	-12	1
Cc1ccc(-c2nn3c(C)nnc3s2)cc1NC(=O)C(C)C	1	1	5	x	x	18
Cc1cccc(C)c1NC(=O)c1nc(SC(C)C)ncc1Cl	x	2	x	x	x	-7
CN(Cc1ccccc1O)CC1CCCN(CCc2ccc(Cl)cc2)C1 (configuration not stated)	-86*	0	1	2	-7	4
CC(C)c1nnc(N2C(=O)C(O)=C(C(=O)c3cccs3)C2c2ccccc2)s1 (configuration not stated)	11	u	-34	103*	-5	9
CN(C)c1ccc(/C=C2/CCCc3c2nc2ccccc2c3C(=O)O)cc1	x	5	x	x	x	x
Cc1cc(F)ccc1Nc1nc2ccc(Cl)cc2n2cnnc12	x	1	x	x	x	-8
COc1cc2cc(C)c3nnc(SCC(=O)Nc4cc(C)on4)n3c2cc1OC	-4	-1	-1	-9	108*	-23
COc1ccc(NC(=O)NCCCN2CCC(Cc3ccccc3)CC2)cc1	-104*	0	-44	10	-4	-3
O=C(Nc1cccc(F)c1)C1CCCCC1	6	1	5	5	-11	-3
Cc1ccccc1NC(=O)Cn1c(=O)n(CCC(=O)NCc2ccc3c(c2)OCO3)c(=O)c2sccc21	x	1	x	x	x	24
COc1ccccc1C(=O)NC1(C(F)(F)F)C(=O)Nc2c1c(=O)[nH]c(=O)n2-c1ccccc1 (configuration not stated)	x	0	x	x	x	4
O=[N+]([O-])c1ccccc1CN1CCN(Cc2ccc3ccccc3c2)CC1	-80*	-1	4	-5	-18	2
COc1cccc(CSc2nc3n(n2)C(CC(C)C)C(C(=O)Nc2ccccc2OC)=C(C)N3)c1 (configuration not stated)	x	0	x	x	x	-11
COc1cccc(CN2C(=O)c3ccccc3Sc3ccc(C(=O)NCc4ccccc4)cc32)c1	x	1	x	x	x	3
Cc1c(-c2ccccc2)[nH]n2c(=O)c3c(nc12)CCCC3	-92*	2	7	10	3	-9
CN(CC1CCN(CCc2cccc(C(F)(F)F)c2)CC1)C(=O)c1ccccc1	-31	0	36	0	5	-8
Cc1cccc(NC(=O)CCN2CCN(C/C=C/c3ccccc3)CC2)c1	-91*	0	15	4	-9	0
SMILES	KCNH2 3.1 inh	TRPML1 agonist	hERG WT inh	TRPV1 agonist	TRPV1 PAM	TRPML1 inh
Cn1c(=O)c2c(nc(Br)n2Cc2ccccc2Cl)n(C)c1=O	-88*	2	1	-2	-3	-3
CC1(C)OB(c2cnc(C#N)nc2)OC1(C)C	x	0	x	x	x	x
COc1ccc(CC(=O)NCc2nn(-c3ccccc3)nc2C)cc1OC	-180*	-1	0	u	-23	-5
O=C(c1ccc2c(c1)OCCCO2)N1CCCCC1	-109*	4	-2	1	10	-1
Cc1ccc(C(=O)N/C(=C/c2cccs2)C(=O)NCCCn2ccnc2)cc1	-82*	0	-209*	-1	18	4
COc1cc2nc(C#N)nc(N)c2cc1OC	x	-1	x	x	x	x
CCc1nnc(SCC(=O)N(C)c2ccccc2)c2cc3sccc3n12	x	1	x	x	x	-5
COC(=O)c1ccc(CN2CCC(n3nccc3NC(=O)C3CC3)CC2)cc1	8	0	25	-1	1	7
Cc1cc(C)c(-c2noc(C(=O)OC(C)(C)C)c2C(=O)OC(C)(C)C)c(C)c1	-7	53*	-6	2	14	-3
CCNc1ccc2noc3c2c1C(=O)c1ccccc1-3	-1	63*	4	u	-2	4
CCCN(CCC)C(C)C(=O)NCC1(c2ccccc2)CCCC1 (configuration not stated)	-7	107*	4	u	-32	u
O=C1CCc2cc(-c3csc(-c4ccc(O)cc4)n3)ccc2N1	x	0	x	x	x	x
COc1ccc(C(=O)Nc2ccc(-c3ccc(C)o3)cc2)cc1S(=O)(=O)N1CCOCC1	-71*	-1	16	0	4	-1
O=C(Nc1cccc(-c2csc(Nc3ccc(Cl)cc3)n2)c1)c1cccc(C(F)(F)F)c1	-78*	0	0	2	29	-16
CCN(CC)c1ccc(C(=O)NNC(=O)CCl)cc1	-7	0	-12	-9	123*	27
CSC1=NSC2=NC(=O)/C(=C/c3coc4ccccc4c3=O)C(=N)N12	-1	77*	25	u	1	-10
O=C(Nc1ccc(C(F)(F)F)cc1)c1ccc2ncsc2c1	3	0	32	90*	9	19
CCn1c(=N)c(C(=O)NCC2CCCO2)cc2c(=O)n3cc(C)ccc3nc21 (configuration not stated)	x	-1	x	x	x	-7
CCCCN1CC[C@H]2C=CC[C@@H](C(=O)NCc3cccnc3)[C@H]2C1=O	x	0	x	x	x	x
COc1ccc(NC(=O)CCn2cccc2)cc1	-78*	0	-9	6	0	6
O=c1c(-c2ccccc2)c(O)c2ccccc2n1-c1ccccc1	-72*	-1	-18	-3	26	15
C=CCn1c2ccccc2c(=O)c2cc(C#Cc3cc(OC)cc(OC)c3)ccc21	-97*	2	6	-1	-5	14

High-throughput results deposited in PubChem by National Center for Advancing Translational Sciences (NCATS).
